According to PubChem BioAssay (NCATS):
Inconclusive results are not listed. Activity calls are given as the source filed them. Calls come from the whole dose curve; as a rule, active = well fitted curve in the direction sought with a large enough effect; inconclusive = small, poorly fitted or top-dose-only effect, or another doubt; inactive = no such curve, though single readings can be large; an effect the other way counts as inactive or inconclusive.

Experiments:
[1] = qHTS assay for small molecule disruptors of mitochondrial membrane potential screened against the NCATS CANVASS Library (AID 1347389); note: series mostly up to about 46 µM; nearly all actives have a fitted effect of over 60% in size
Summary of the method: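 HepG2 cells (2,000/well) plated overnight, then exposed to compounds in 11-point qHTS series for 1 h at 37C before 30 min Mito-MPS dye; depolarization read as fall in red aggregate (590 nm) to green monomer (535 nm) fluorescence.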

[2] = Secretion counterscreen for inhibitors of the SERCaMP assay screened against the NCATS CANVASS Library (AID 1347390);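 note: light from luciferase secreted into medium read as a measure of general secretion; series mostly up to about 77 µM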
Summary of the method: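 SH-SY5Y cells expressing constitutively secreted GLuc, 1000 cells/well, attached 4 h at 37C, then exposed to compounds (0.001 - 77 uM, 11-pnt series) for 20 h. Coelenterazine added; luminescence read to flag secretory-pathway interferers.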

[3] = qHTS for activators of Nrf2/ARE signaling pathway screened against the NCATS CANVASS Library (AID 1347391); note: nearly all actives have a fitted effect of over 60% in size
Summary of the method: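 ARE-bla HepG2 beta-lactamase reporter cells exposed to compounds for 16 h at 37C; CCF4 substrate 2 h, fluorescence at ex 405 nm, em 460/530 nm. Viability by CellTiter-Glo luminescence.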

[4] = qHTS for activators of dead-cell proteases activity screened against the NCATS CANVASS Library (AID 1347392);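 note: luminescence from protease leaking out of membrane-damaged cells cleaving impermeant substrate; rising signal means more cytotoxicity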
Summary of the method: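 Compounds are pin-transferred onto attached HepG2 cells, giving 11 final concentrations. After 5 h at 37C, AAF-aminoluciferin reagent is added and luminescence is recorded at room temperature.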

[5] = qHTS for inhibitors of ER calcium dysfunction: SERCaMP assay screened against the NCATS CANVASS Library (AID 1347393);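 note: series mostly up to about 77 µM; lower secreted reporter signal means inhibitor of ER calcium depletion; nearly all actives have a fitted effect of over 40% in size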
Summary of the method: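 Thapsigargin-induced ER calcium depletion drives GLuc-SERCaMP secretion from SH-SY5Y cells; compounds given 16 h beforehand were scored by lowered coelenterazine luminescence after 4 h challenge.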

[6] = Vero-766 cells viability qHTS against the NCATS CANVASS Library: Counterscreen for Zika virus inhibition assay (AID 1347394); note: series mostly up to about 46 µM; nearly all actives have a fitted effect of over 60% in size
Summary of the method: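 Uninfected Vero 766 (African green monkey) cells, 1000/well, attached overnight, then exposed 72 h at 37C to compounds (11-point qHTS). Viability read by CellTiter-Glo luminescence; media-only wells served as 100% inhibition.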

[7] = qHTS for inhibitors of Wild type Zika virus screened against the NCATS CANVASS Library (AID 1347396);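 note: ATP luminescence of surviving cells so rescue from viral cell killing; series mostly up to about 46 µM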
Summary of the method: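 Protection against wild-type Zika cytopathic effect is measured in African green monkey Vero 766 cells exposed to an 11-point compound series. Surviving cells are quantified by CellTiter Glo luminescence after 72 h.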

[8] = Viability qHTS for inhibitors of the SERCaMP assay screened against the NCATS CANVASS Library (AID 1347400); note: series mostly up to about 92 µM; nearly all actives have a fitted effect of over 70% in size
Summary of the method: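 SH-SY5Y-GLuc SERCaMP MJH297-derived cells, 1000/well, plated 4 h, then exposed to compounds in an 11-point qHTS series for 48 h at 37C. Viability read as CellTiter-Glo luminescence.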

[9] = Redox Reaction Profiling qHTS: Assay Interference Panel against the NCATS CANVASS Library (AID 1347401)
Summary of the method: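 Cell-free redox surrogate: 5 uM resazurin + 200 uM DTT, 50 mM HEPES pH 7.3/50 mM NaCl; cpds pinned, 11-pt qHTS; Ex525/Em598 read t0 and t=15 min, dark.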

Measured: outcome

C[C@@H]1O[C@@H](OC[C@H]2O[C@@H](Oc3c(-c4ccc(O)c(O)c4)oc4cc(O)cc(O)c4c3=O)[C@H](O)[C@@H](O)[C@@H]2O)[C@H](O)[C@H](O)[C@H]1O
inactive: [1] | [2] | [3] | [4] | [5] | [6] | [7] | [8] | [9]
